# Source: PubChem BioAssay AID1566 (Sanford-Burnham Center for Chemical Genomics, 2009)
# Among all 290,000 compounds or so, about 1,800 (0.62%) were called active. The entries come from a sample that favours actives as a whole. Unmarked numbers belong to inactive results. No stated cut-off is given here; in the data, active means inhibition above about 50%; inactive means the rest.
# Test: inhibition of NOD2-driven NF-kB reporter – cell-based, luminescence, uHTS, HEK293 (AID 1566)
# Settings: HEK293 NOD2/NF-kB luciferase reporter, at 4 µM, active compounds read high
row,Structure (SMILES),inhibition
1,O=C(CCS(=O)(=O)c1ccccc1)NC12CC3CC(CC(C3)C1)C2,-42.4%
2,O=C(CSc1nc2ccccc2[nH]1)NCc1ccccc1,-35%
3,CCOc1ccc(/C=C2\SC(=S)NC2=O)cc1OC,-106%
4,Cc1cc2ncn(C3CC(=O)N(C)C3=O)c2cc1C (centres undefined),10.1%
5,COc1ccc(Cl)cc1NC(=O)COc1ccc(S(=O)(=O)N2CCOCC2)cc1C,11.3%
6,Cc1cc(C(=O)CN2CCCCC2)c(C)n1-c1ccc(F)cc1,-23.5%
7,Cc1ccc2nc(-c3ccc(O)c(O)c3)cn2c1,-51.7%
8,CSc1ccccc1OCc1cc(C(=O)N2CCSCC2)no1,-40.6%
9,[O-][N+]1=C2CCC/C(=N\O)C2=NC12CCCCC2,-8.9%
10,Cc1ccc(CCNC(=O)C23C[C@H]4C[C@@H](C2)CC(n2nnc(C)n2)(C4)C3)cc1,8.2%
11,O=C(CCCN1C(=O)c2ccccc2C1=O)NCCC1=CCCCC1,5.4%
12,CCN(CC)c1nc(Nc2ccc([N+](=O)[O-])cc2)nc(N(CC)CC)n1,15.7%
13,CCc1nnc(NC(=O)c2ccc(S(=O)(=O)N3CCc4ccccc4C3)cc2)s1,25.4%
14,CCSc1nsc(NC(=O)Nc2ccccc2F)n1,-32.2%
15,COc1ccc(NC(=O)CCn2c(=O)c3cccn3c3ccccc32)c(OC)c1,38.3%
16,O=C(Nc1cccc([N+](=O)[O-])c1)Nc1ccc2c(c1)CCC2,-35.7%
17,COc1ccc(-c2cc(-c3ccc(Cl)cc3)c(C#N)c(SCC(=O)O)n2)cc1,62.5% (active)
18,CC(C)Cn1c(=O)c(C(=O)Nc2cnccn2)c(O)c2ccccc21,16.2%
19,Nc1ccc(-c2nc3c(Cl)c(N)ccc3[nH]2)cc1,-6.6%
20,CC(=O)Nc1ccc(NC(=O)c2sc(-c3ccccc3)nc2C)cc1,19.3%

row,Structure (SMILES),inhibition
1,COc1cccc(OCC(=O)Nc2ccncc2)c1,19.9%
2,C(=N\Nc1nc2ccccc2[nH]1)/c1ccc2c(c1)OCCO2,-126%
3,CCOC(=O)N1CCN(C(=O)C2CCCN(c3ncnc4c3nc3n4CCCCC3)C2)CC1 (centres undefined),7.5%
4,C=C(C)COc1ccc2c(C)c(CC(=O)N3C[C@H]4C[C@@H](C3)c3cccc(=O)n3C4)c(=O)oc2c1,5%
5,COc1cc2c(cc1OC)C(COc1ccc([N+](=O)[O-])cc1)N(C(C)=O)CC2 (centres undefined),60.6% (active)
6,CC(=O)Nc1c(-c2ccc(F)cc2)nc2ccccn12,-10.8%
7,c1ccc2nc(-c3ccc(N4CCOCC4)cc3)ccc2c1,-59.7%
8,O=[N+]([O-])c1cc(Cl)ccc1NCCNc1ncc(C(F)(F)F)cc1Cl,12.4%
9,COc1ccccc1N1CCN(C(=O)CSc2nnc3c4ccccc4n(CC(=O)O)c3n2)CC1,9.3%
10,Cc1ccccc1C(=O)N1CCN(C(c2ccccc2)c2ccccc2)CC1,46.9%
11,O=C(COC(=O)C12CC3CC(CC(C3)C1)C2)Nc1nccs1,33.4%
12,COc1ccc(-c2cn3c(C)c(C(=O)N4CCN(c5ccccc5F)CC4)sc3n2)cc1,25.5%
13,COc1ccc(COC(=O)C2=C(C)NC(=O)NC2c2ccc(OC)cc2)cc1 (centres undefined),17.9%
14,Oc1ccc(-c2nccc(-c3cccs3)n2)cc1,-139%
15,COc1ccc(-n2c(Cc3cccn3C)nnc2SCC(=O)Nc2ccc3c(c2)OCCO3)cc1,6.8%
16,COc1cc2ncnc(NCc3ccco3)c2cc1OC,-78.1%
17,Nc1c(NCc2ccccc2F)c(=O)[nH]c(=O)n1Cc1ccccc1,-4.5%
18,CCOC(=O)c1c(NC(=O)CSc2nc3ccccc3c(=O)n2-c2ccc(F)cc2)sc(C(C)=O)c1C,-19.4%
19,CCOC(=O)C(=CNc1ccc(NC2=NCC(C)S2)cc1)C(=O)OCC (centres undefined),55.5% (active)
20,Cc1onc(-c2c(Cl)cccc2Cl)c1C(=O)NC(=S)N1CCOCC1,11.9%

row,Structure (SMILES),inhibition
1,N/C(CC(=O)Nc1cccc(C(F)(F)F)c1)=N/O,5.4%
2,COc1ccc(N(CC(=O)Nc2ccc(C)c(C)c2)C2=NC3CS(=O)(=O)CC3S2)cc1 (centres undefined),10.8%
3,C(=N\Nc1ccccn1)/c1ccc2c(c1)OCCO2,-125%
4,CCOC(=O)C1=C2c3ccc4ccccc4c3CC(C)(C)N2C(=O)C1=O,17.7%
5,CC(=O)Nc1cccc2c1C(=O)N(c1cccc(OC(C)=O)c1)C2=O,17.8%
6,O=C(COC(=O)CCC(=O)c1cccs1)Nc1ccc(Cl)cn1,-14%
7,O=C(c1ccc(S(=O)(=O)Cc2ccccc2F)c([N+](=O)[O-])c1)N1CCCCCC1,22.6%
8,O=C(N/N=C/c1ccccc1O)C1CC(=O)N(c2ccc(F)cc2)C1 (centres undefined),59.3% (active)
9,Cc1cccc(Nc2ncnc(N)c2[N+](=O)[O-])n1,32%
10,CCCS(=O)(=O)c1nc(S(=O)(=O)c2ccc(C)cc2)c(N2CCN(CC)CC2)s1,-12.7%
11,Cc1cccc(C)c1NC(=S)NCc1ccncc1,7.5%
12,CCN(CC)c1ncnc2ccc(Br)cc12,65.5% (active)
13,CN(C)S(=O)(=O)c1cccc(NC(=O)c2ccncc2)c1,12.4%
14,COc1ccc(C/C(C)=N/NC(=O)c2cccnc2)cc1,-5.6%
15,COc1ccc(C(=O)NC(=S)Nc2ccc(N3CCOCC3)cc2)cc1Cl,13.8%
16,COC(=O)c1ccccc1NC(=O)CSc1nnc(-c2cccnc2)o1,-6.6%
17,O=C(NC1=NCCS1)C1COc2ccccc2O1 (centres undefined),63.1% (active)
18,CC(C)(C)n1nnnc1C(c1ccncc1)N1CCN(c2ccc(O)cc2)CC1 (centres undefined),-4.7%
19,O=C1OCCC1Sc1nnc(-c2ccc3c(c2)OCO3)o1 (centres undefined),28%
